Sampled rows, rich in hits. Any-hit rate of the full collection: about 21%.
RORgamma inh: inhibitors of mouse ROR gamma transcriptional activity; Potency, µM (titrated, usually from 53.6 µM), for inactives: top-dose activity change, negative = inhibition, most hits filed as inhibitors; 310,000 tested, 5.4% active; Drosophila S2 Gal4-RORgamma UAS-luciferase reporter, 20 h; P51450; note: potency is the fitted concentration of half-maximal effect; nearly all actives have a fitted effect of over 60% in size
Target sequence (P51450 whole entry, looked up, the tested form may be a part): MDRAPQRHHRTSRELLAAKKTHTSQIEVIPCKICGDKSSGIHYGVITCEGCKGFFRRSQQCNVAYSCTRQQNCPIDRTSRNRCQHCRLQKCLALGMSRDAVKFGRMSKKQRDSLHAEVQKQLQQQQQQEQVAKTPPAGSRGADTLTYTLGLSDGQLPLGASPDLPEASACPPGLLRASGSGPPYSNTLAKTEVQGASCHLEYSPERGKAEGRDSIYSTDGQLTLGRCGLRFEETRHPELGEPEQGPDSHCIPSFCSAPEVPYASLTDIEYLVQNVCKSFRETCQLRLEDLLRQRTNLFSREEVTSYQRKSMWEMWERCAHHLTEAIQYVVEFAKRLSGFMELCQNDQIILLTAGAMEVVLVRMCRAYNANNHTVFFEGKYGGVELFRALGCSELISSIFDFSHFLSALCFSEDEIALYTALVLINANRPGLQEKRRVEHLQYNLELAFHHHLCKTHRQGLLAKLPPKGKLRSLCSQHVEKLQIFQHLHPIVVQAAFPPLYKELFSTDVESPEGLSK
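Drosophila Schneider cells stably carrying a metallothionein-driven Gal4 DBD–ROR gamma fusion and a UAS-Photinus luciferase reporter were exposed to compound for 1 hr, then induced with copper sulfate (700 uM final) for 20 hr at ambient temperature before luminescence reading.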
VP16 counter: counter-screen for ROR gamma inhibitors: Gal4-VP16 reporter. Drosophila S2 Gal4-VP16 UAS-luciferase, luminescence, 20 h. Potency, µM (highest dose often 53.6 µM), inactives show top-dose activity, negative = inhibition, hits mostly inhibitors. 310,000 tested, 3.5% active. AID 2546;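 note: Gal4-VP16 expression switched on by copper sulfate through the metallothionein promoter; potency is the fitted concentration of half-maximal effect; nearly all actives have a fitted effect of over 50% in size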
IL1B secr inh: inhibitors of inflammasome signaling (IL-1 beta secretion) | THP-1 LPS/ATP IL-1B secretion, AlphaLISA, 16 h; stronger effect = lower value | activity change, % at 57.5 µM | 360,000 tested, 4.7% active | AID 743279; in the data active = activity change below about -50%; inconclusive = mostly about -30% to -49%
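THP-1 cells pretreated 1 hr with compounds (up to 57.5 uM final), then stimulated with LPS (250 ng/mL final) plus ATP (1.25 mM final); secreted IL-1B measured by AlphaLISA after 16 hr, decreased signal indicating inhibition.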
DT40 TDP1 CPT: growth inhibition of DT40 Tdp1-/-;hTDP1 cells with camptothecin (screen for TDP1 inhibitors); chicken DT40 Tdp1-/-;hTDP1 cells + 20 nM CPT, ATP luminescence, 48 h; Potency, µM (top dose mostly 46.2 µM), without a hit: top-dose activity change, negative = growth inhibition, usual class: inhibitors; 420,000 tested, 12% active; note: potency is the fitted concentration of half-maximal effect; nearly all actives have a fitted effect of over 55% in size
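Chicken DT40 Tdp1-/- cells stably complemented with human TDP1 were seeded at 400 cells/well in medium containing 20 nM camptothecin, exposed to pin-transferred compounds, and grown at 37 °C for at least 48 hr. Viability was read as ATP luminescence.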
DT40 TDP1 no CPT: qHTS for Inhibitors of human tyrosyl-DNA phosphodiesterase 1 (TDP1): qHTS in cells in absence of CPT. DT40 Tdp1-/- hTDP1 cells, no CPT, ATP luminescence, 48 h. Potency, µM (doses to about 46.2 µM), for inactives: top-dose activity change, negative = growth inhibition, most hits filed as inhibitors. 420,000 tested, 15% active; note: potency is the fitted concentration of half-maximal effect; nearly all actives have a fitted effect of over 55% in size
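Stably hTDP1-transfected Tdp1-null chicken DT40 cells were treated with library compounds minus camptothecin and grown for at least 48 hr at 37 °C, after which cellular ATP was quantified by luminescence.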
ELG1 DNA repair: ELG1-dependent DNA repair inhibition; HEK293T ELG1-luciferase reporter, luminescence, 16 h; DNA damage induced by 5-fluorouridine; Potency, µM (series often up to 46.1 µM), for the others: top-dose activity change, negative = inhibition, most hits filed as inhibitors; 330,000 tested, 2.3% active; AID 504467; note: potency is the fitted concentration of half-maximal effect; nearly all actives have a fitted effect of over 55% in size
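DMSO vehicle served as the neutral condition. Each well held 2,000 cells given 5-fluorouridine plus compound; after 16 hr at 37 °C/5% CO2, ONE-Glo was added and luciferase measured 30 min later.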
* = called active by the depositor; ? = inconclusive; . = no result shown; [ ] = dose if it differs, or a comment. Unless noted, calls come from the whole dose curve; as a rule, active = well fitted curve in the direction sought with a large enough effect; inconclusive = small, poorly fitted or top-dose-only effect, or another doubt; inactive = no such curve, though single readings can be large; an effect the other way counts as inactive or inconclusive. % is set by controls: 0 for no effect and ±100 for the full control effect.

SMILES	RORgamma inh	VP16 counter	IL1B secr inh	DT40 TDP1 CPT	DT40 TDP1 no CPT	ELG1 DNA repair
CCc1ccccc1N(C)C(=O)c1cc2c(=O)oc3ccccc3c2s1	.	.	.	-30%	?	.
O=C(Nc1ccc(S(=O)(=O)N2CCCC2)cc1)c1ccc(Cl)nc1	.	.	1	?	?	?
O=C(CN1CCN(CC(=O)Nc2ccccc2F)CC1)Nc1ccc(Cl)c(C(F)(F)F)c1	.	.	.	7.3µM*	6.5µM*	.
COc1ccc(COC(=O)N/N=C2/C[C@@H](O)[C@@H](O)[C@@H]3[C@@H]4C(=O)N(Cc5ccc6c(c5)OCO6)C(=O)[C@H]4CC[C@@H]23)cc1	-1%[10 µM]	-7%[10 µM]	.	.	.	.
CCOc1cc(C)c(S(=O)(=O)NCCCn2ccnc2)cc1C	6%[1.91 µM]	3%	7	?	?	-6%
CN(C)C(=O)c1cccc(-c2cc(NC=O)c3ncc(-c4ccc(F)c(Cl)c4)n3c2)c1	.	.	60	16µM*	23µM*	.
COc1ccc(NC(=O)c2c(NCc3ccc(C)o3)sc3c2CCCCC3)c(OC)c1	.	.	.	9.2µM*	18µM*	.
CCCCOC(=O)c1ccc(NC(=S)NC(=O)c2ccco2)cc1	11µM*	?	17	?	?	15%
C[C@@]12C(=O)N(CC3CC3)CC(=O)N1[C@H](/C=C/c1ccccc1)[C@@H]1C(=O)N(c3ccccc3)C(=O)[C@@H]12	-15%	-2%	4	3%	8%	3%
COc1cccc(N2CCN(C(=O)c3[nH]c(C)c(C(C)=O)c3C)CC2)c1	-37%	12%	32	5.6µM*	4.5µM*	-15%
CCOc1cc(N2CCOCC2)c(OCC)cc1NC(=O)c1ccccc1N1CCCC1=O	.	.	0	?	?	.
O=C(CCc1ccccc1)N1CCN(c2ccccc2F)CC1	22%	-8%	-4	-7%	3%	-4%
COc1ccc(CN2C[C@@H](CO)O[C@@H](n3cnc4c(NCc5ccco5)ncnc43)C2)cc1	.	.	20	-29%	-19%	.
COc1ccc(CNC(=O)C[C@H]2C[C@H](C(=O)N3CCCCC3)[C@@]3(C)c4[nH]c5ccc(Cl)cc5c4CCN3C2=O)cc1OC	.	.	-56*	18µM*	12µM*	?
CC(C)C(=O)Nc1ncc(Cc2cccc(Cl)c2)s1	11µM*	?	-72*	?	?	2%
COc1ccc(NC(=O)C(NC(=O)c2ccc(=O)[nH]c2)c2ccc(OC)cc2)cc1 (stereo not drawn)	-11%	-4%	0	11%	-5%	8%
CCOC(=O)C(/C=C(\C#N)C(=O)OCC)=C(/N)N1CCN(c2ccc(Cl)cc2)CC1	-25%	4%	-8	-15%	16µM*	-3%
Cc1ccc(NC(=O)Cn2cnc3cc([N+](=O)[O-])ccc3c2=O)cc1	4%	7%	1	-18%	-13%	-1%
CCN(CC)c1ccc(NC(=O)CN2C(=O)CSc3ncccc32)c(C)c1	1%	-7%	11	5.2µM*	7.3µM*	?
N#CCc1ccc(OCCCN2CCC(C(O)(c3ccccc3)c3ccccc3)CC2)cc1	.	.	?	23µM*	21µM*	.
CCc1cccc(C)c1NC(=O)Cn1ncc2c3ccccc3n(Cc3ccccc3)c2c1=O	.	.	.	10µM*	8.2µM*	.
CC1CCCC(NC(=O)C2CCN(S(=O)(=O)c3cccc4nonc34)CC2)C1C (stereo not drawn)	-1%	2%	6	0%	-12%	?
Cc1ccc(NC(=O)c2sc3ncn(CC(=O)N4CCN(c5ccccn5)CC4)c(=O)c3c2C)cc1Cl	23%	-13%	17	?	15µM*	-3%
COCCNC(=O)/C(C#N)=C/c1ccc(OCC(=O)NC2CCCCC2)cc1	23%	4%	-5	-16%	-28%	-16%
CSc1nc(NC2CCCC2)c([N+](=O)[O-])c(NC2CCCC2)n1	0%	-9%	.	3%	-5%	.
SMILES	RORgamma inh	VP16 counter	IL1B secr inh	DT40 TDP1 CPT	DT40 TDP1 no CPT	ELG1 DNA repair
CC1C(=O)N(Cc2cn(CC3CCCCC3)nn2)CCS(=O)(=O)N1Cc1ccc(-c2ccccc2)cc1 (stereo not drawn)	.	.	-18	23µM*	15µM*	.
COc1cccc(/C=C(\CC(=O)O)c2nc3ccccc3s2)c1	22%	-7%	1	-16%	-23%	13%
Cc1ccc(NC(=O)c2cc3c(s2)CCC3)cc1S(=O)(=O)N1CCOCC1	?	-10%	?	?	?	23µM*
CC(C)NC(=O)N1CC2(CCN(S(=O)(=O)c3ccccc3)CC2)C1	-14%	-5%	.	-1%	18%	.
CCOc1ccccc1CNCc1ccc(F)cc1	15%	5%	-51*	-3%	?	13%
Cc1ccc(-n2nnnc2SC(C)C(=O)NCC(=O)Nc2ccc(F)c(F)c2F)c(C)c1 (stereo not drawn)	129%	-11%	?	18µM*	15µM*	18µM*
c1ccc(Cn2nnc3c(N4CCN(Cc5ccc6c(c5)OCO6)CC4)ncnc32)cc1	45%	1%	-16	?	?	?
O=C1CC(N2CCCN(C3CC(=O)N(c4ccc(F)cc4)C3=O)CC2)C(=O)N1c1ccc(F)cc1 (stereo not drawn)	18µM*	?	2	?	?	-1%
CNC(=S)N/N=C/c1c(C)nn(-c2cccc(Cl)c2)c1Cl	2µM*	1.3µM*	0	-11%	-3%	?
Cc1nn(CC(=O)Nc2cccc(C(F)(F)F)c2)c(=O)c2cccn12	-2%	0%	24	?	-15%	9%
COc1ccc(-c2ccc(CN3C(C(C)C)C(=O)N(Cc4cn(CCC5OCCCO5)nn4)CCS3(=O)=O)cc2)cc1OC (stereo not drawn)	.	.	-3	?	?	.
Cc1cc(C)cc(NC(=O)C(C)N2Cc3ccccc3C2=O)c1 (stereo not drawn)	.	.	.	-27%	-35%	.
Cc1cc(Oc2ccc3ccccc3c2)nc(SCC(=O)c2ccccc2)n1	30%	-10%	12	21µM*	18µM*	?
COc1ccc(C2=NC(c3ccccc3)=Nc3ccc(C)cc3N2)cc1	.	.	.	26µM*	21µM*	.
CSc1ccc(CNC(=O)c2cc3cc(S(=O)(=O)N4CCCCC4)ccc3n2C)cc1	.	.	.	-20%	?	.
CCCS(=O)(=O)N1CCC(C(=O)NCCCN(CC)c2cccc(C)c2)CC1	-35%	0%	-5	?	?	-11%
Clc1ccccc1-c1nc(NCCN2CCOCC2)c2ccccc2n1	-11%	5%	.	?	-20%	.
